Compound activity (PubChem)
The list is not random: actives were taken first. Their share in the collection is about 2.6%.
ClpP mod: qHTS Assay for Activators of ClpP. ATP-dependent Clp protease proteolytic subunit (Bacillus subtilis (strain 168)), P80244. purified B. subtilis ClpP, FRET peptide cleavage, 20 min. Potency, µM (series often up to 57.5 µM), for inactives: top-dose activity change, negative = active. 340,000 tested, 1.9% active. AID 651965, 2013; active means well fitted falling curve with a large enough effect; inconclusive means small, poorly fitted or top-dose-only effect; inactive means no such curve, though single readings can be large or run the other way; further: potency means the concentration at half of the fitted maximal effect; the source files actives as falling curves though it sought activators and does not explain the sign; nearly all actives have a fitted effect of over 65% in size
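Purified B. subtilis ClpP, 10 microg/mL final in Tris/HCl pH8 with KCl, BSA, glycerol and Tween-20, cleaved an Abz/nitrotyrosine-quenched decapeptide. Fluorescence (ex 320, em 430) was read at 0 and 20 min at room temperature. Delta was normalized to 5.8 microM ADEP and DMSO/no-enzyme controls.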
hERG WT inh: KCNH2 (human, wildtype) channel inhibition | U2OS, BacMam KCNH2, thallium flux FluxOr; stronger effect = lower value | 340,000 tested, 0.37% active | Q12809 | activity change, % at 1.84 µM;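 active means maximum activity change below -70%; inconclusive means maximum activity change between -70% and -50%; inactive means maximum activity change above -50%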; further: on the % scale 0 is the no-effect control and ±100 the full control effect
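U2OS cells were transduced with wild-type KCNH2 virus (2.03 x 10^8 / mL) for 4 h at room temperature, then cultured overnight at 37 C. Thallium flux was read with FluxOr dye. Rate constants were normalized to DMSO controls.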
TRPV1 potentiator: human TRPV1 potentiation | Q8NER1 | TRPV1-expressing cells, Fluo-8 calcium influx, capsaicin EC20 potentiation | potentiation, % at 8.33 µM | 320,000 tested, 0.02% active | AID 540277; in the data active means potentiation above about 80%; inconclusive means between about 30% and that limit; further: 0% is about no effect
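TRPV1-expressing cells were cultured overnight at 35.5C and loaded with Fluo-8 calcium dye for 40 to 90 min at room temperature. After a 10 s baseline, compound was added and calcium influx was read kinetically for 3 min (ex 480/em 520 nm).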
KCNH2 3.1 block: inhibitors of human KCNH2 3.1 potassium channel isoform. U2OS KCNH2 3.1, thallium flux FluxOr; stronger effect = lower value. activity change, % (tested at about 1.8 µM). 340,000 tested, 0.95% active;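 active means maximum activity change below -70%; inconclusive means maximum activity change from -70% to -50%; inactive means maximum activity change above -50%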;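 further: thallium influx rate constant from kinetic fluorescence after stimulation buffer; on the % scale 0 is the no-effect control and ±100 the full control effect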
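Steps: virus added to U2OS suspension (4 h, RT, dark); medium with 10% FBS added, cells plated, 37 C overnight; FluxOr/Red40 loading buffer 45 min RT; stimulation buffer, 2 min kinetic read; rate constant normalized.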
TRPV1 agonist: agonists of human vanilloid receptor 1 (TRPV1) | AID 540275 | Q8NER1 | TRPV1-expressing cells, Fluo-8 calcium influx, agonist mode | activation, % at 8.33 µM | 320,000 tested, 0.19% active; in the data active means activation above about 80%; inconclusive means between about 30% and that limit; further: 0% is about no effect
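Cells expressing TRPV1 were dye-loaded with Fluo-8 and read kinetically: 10 s baseline, 3 min after compound (agonist portion), then 2 min after EC20 capsaicin (allosteric enhancer portion). Calcium-bound dye fluorescence at 480/520 nm.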
p53 reactivator: re-activators of mutant p53; H1299 p53-A138V BP100-luciferase reporter, luminescence, 24 h; Potency, µM (top dose mostly 92.2 µM), for inactives: top-dose activity change, positive = activation, actives largely listed as activators; 320,000 tested, 0.063% active; active means well fitted activation curve with a large enough effect; inconclusive means small, poorly fitted or top-dose-only effect; inactive means no such curve, though single readings can be large or run the other way; further: potency means the concentration at half of the fitted maximal effect; % of control where 0% means no effect; nearly all actives have a fitted effect of over 45% in size
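p53-null H1299 cells stably carrying temperature-sensitive p53-A138V and a BP100-luciferase reporter were pinned with compounds (4-point, 1:5 series) and held 24 hrs at 37 deg C. Luminescence was read 10 min after detection reagent.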
* marks the source's active call; other numbers are inactive results; u = inconclusive; x = no result shown.

SMILES | ClpP mod | hERG WT inh | TRPV1 potentiator | KCNH2 3.1 block | TRPV1 agonist | p53 reactivator
CN(C)c1ccc(CCc2ccnc3ccccc23)cc1 | -2.3% | x | x | x | x | x
O=c1[nH][nH]c2c1[C@H](c1ccc(F)cc1)O[C@H](C1CCCCC1)C2 | 1.0% | x | x | x | x | x
CCc1ccc(CN2CCC(n3nccc3NC(=O)c3ccccc3Cl)CC2)cc1 | -9.5% | -97.2* | -1.8 | -103.2* | -2.8 | 22.2%
O=[N+]([O-])c1ccn(-c2nc(-c3cccs3)cc(C(F)(F)F)n2)n1 | -1.2% | -3.8 | 2.7 | -2.8 | 0.8 | -0.4%
COc1ccc(CN2C(=O)CSCC2(C)C(=O)NCc2ccccc2)cc1OC (stereo not drawn) | 0.6% | x | x | x | x | x
O=C(Cc1ccccc1)Nc1ccccc1N1CCN(c2ccccc2)CC1 | 0.9% | 0.0 | -15.9 | -70.3* | u | 9.7%
O=C(Cn1c(=O)n(Cc2ccccc2)c(=O)c2ccccc21)NCc1ccco1 | -8.5% | 4.1 | -5.2 | -7.5 | 5.2 | -0.5%
CN(C)c1ccc(/C=C/c2sc3ccccc3[n+]2CCCCI)cc1 | 1.3% | x | x | x | x | x
CSc1nc(NCCOC(C)=O)c(C#N)c(-c2ccc(C(C)(C)C)cc2)n1 | -2.2% | x | x | x | x | x
NC(=O)c1c(NC(=O)C2COc3ccccc3O2)sc2c1CCN(Cc1ccccc1)C2 (stereo not drawn) | x | 1.5 | 3.2 | -18.6 | 14.7 | 2.1%
C(=Nc1ccc2ccccc2n1)c1cccnc1 | 3.5% | x | x | x | x | x
N#Cc1c(NCCN)nc(NCc2ccccc2)c2c1CCN(Cc1ccccc1)C2 | 28.6% | 51.3 | -2.3 | 3.5 | -1.9 | -2.6%
O=C(Nc1cccn(Cc2ccccc2)c1=O)NC1CCCCC1 | 20µM* | -23.2 | -6.4 | -17.1 | 17.0 | 8.0%
CCO/C=C1\C(=O)N(c2ccccc2)C(=O)c2ccccc21 | 31.6µM* | -19.2 | -2.4 | 10.8 | 5.6 | 0.3%
CCN(CC)C(=O)c1sc2nc(N3CCOCC3)c3c(c2c1N)CCCC3 | 25.1µM* | 2.8 | -9.4 | 16.8 | u | 1.5%
COc1ccc(C(=O)N/N=C/c2ccc(OC)c(CN3CCN(c4ccc(F)cc4)CC3)c2)cc1 | -23.7% | -168.0* | -7.2 | -109.8* | 1.5 | -4.0%
COc1ccc(OCC(=O)Nc2ccc3c(c2)nc(CCN2CCCCC2)n3C)cc1 | -5.7% | 25.4 | 5.8 | -72.4* | 1.5 | 4.6%
COc1ccc(-c2nc3c4ccccc4[nH]c(=O)n3n2)cc1 | 31.6µM* | -10.6 | 25.3 | -8.5 | 1.0 | x
O=C(CSc1nc2c([nH]c3ccccc32)c(=O)n1-c1ccc(F)cc1)Nc1ccc2c(c1)OCCO2 | 22.4µM* | x | x | x | x | x
CCOc1cc(N2CCOCC2)c(OCC)cc1NC(=O)c1ccc(OC)cc1 | x | 9.6 | u | -11.8 | -1.6 | -2.6%
Cc1cccc(NC(=O)c2cc(NC(=O)c3ccco3)ccc2N2CCCCC2)c1 | 17.8µM* | -8.6 | -42.0 | -8.6 | 19.8 | 6.0%
O=C1c2ccccc2NC2(CCCCC2)N1c1ccc(O)cc1 | u | -15.5 | 4.0 | 15.4 | 3.1 | 11.6%
Cc1cccc(OCC(=O)Nc2ccc3c(c2)nc(CCN2CCCCC2)n3C)c1 | -5.5% | 30.7 | -0.5 | -77.1* | 1.3 | -11.7%
COC(=O)c1ccccc1NC(=O)NC1CCN(Cc2ccccc2)CC1 | 28.2µM* | 21.5 | -13.6 | -7.0 | 10.6 | -14.3%
CCCCn1c(=O)n(C)c(=O)c2c3c(sc21)COC(C)(C)C3 | 28.2µM* | -2.5 | 12.1 | -1.0 | 9.3 | -3.4%
SMILES | ClpP mod | hERG WT inh | TRPV1 potentiator | KCNH2 3.1 block | TRPV1 agonist | p53 reactivator
CCCCN(C)C(=S)Nc1ccsc1C(=O)OC | 1.2% | -7.4 | 4.2 | -154.5* | 6.1 | 2.7%
COc1cc(C)c(CN2CCN(CC(=O)Nc3ccccc3C(=O)NC3CC3)CC2)cc1OC | 1.0% | -82.6* | -2.0 | -106.6* | 1.6 | 1.9%
CC1CCCN(C(=O)c2cc3c(=O)n(C)c4ccccc4c3s2)C1 (stereo not drawn) | -2.2% | x | x | x | x | x
COc1ccccc1NC(=O)c1sc2nc(-c3ccco3)ccc2c1N | 3.4% | -13.1 | 0.0 | -3.0 | 0.3 | 4.4%
O=C(COC(=O)c1cc2ccccc2oc1=O)c1cccc([N+](=O)[O-])c1 | 31.6µM* | 23.7 | -20.0 | 8.1 | 29.8 | -2.4%
C=C(C)c1cccc(C(C)(C)NC(=O)N2CCN(c3ccc(OC)cc3)CC2)c1 | 31.6µM* | 5.7 | -5.1 | -9.1 | 14.1 | 0.9%
CCCCOC(=O)Cc1c(O)c2ccccc2[nH]c1=O | u | -12.7 | 16.8 | -6.7 | -0.2 | -1.7%
CC1(C(=O)Nc2cccc(Br)c2)Cc2ccccc2C(=O)O1 (stereo not drawn) | 1.4% | x | x | x | x | x
COc1ccc(CCn2c(=S)[nH]c(=O)c3c(C)cc(C)nc32)cc1OC | -2.4% | x | x | x | x | x
CCN(CCNC(=O)c1ccc(C#N)cc1)c1cccc(C)c1 | x | 5.3 | -5.4 | -5.4 | 91.0* | -3.0%
COc1ccc(-c2coc3cc(O[C@@H]4O[C@H](CO)[C@@H](O)[C@H](O)[C@H]4O)ccc3c2=O)cc1 | -1.3% | 2.2 | x | -151.3* | x | u
CN(CC(=O)Nc1ccc(Cl)cc1)C(=O)CCc1nc2sc3c(c2c(=O)[nH]1)CCCC3 | 31.6µM* | -5.9 | 7.5 | -3.2 | -5.5 | 15.3%
Cc1nc(-c2ccccc2)sc1C(=O)O | x | -3.8 | -6.8 | 8.4 | 2.1 | -1.7%
CCCCCCCC(=O)Nc1cc(C(=O)NCCC)ccc1N1CCC2(CC1)CC(c1ccccc1)=NO2 | -25.8% | -113.4* | 1.8 | -90.0* | -0.4 | 4.9%
CCOC(=O)COc1c(C(=O)OC)sc2ncccc12 | 25.1µM* | 19.1 | -7.1 | -1.2 | -0.5 | 2.1%
CC(=O)Nc1ccc(S(=O)(=O)c2c(N)n(CCN3CCOCC3)c3nc4ccccc4nc23)cc1 | 31.6µM* | -17.3 | 11.0 | -12.7 | -1.4 | -1.6%
CC(C)CNC(=O)N1CCN(S(=O)(=O)c2ccc3c(ccn3C)c2)CC1 | -1.0% | x | x | x | x | x
CN1CCN(c2ccccc2NC(=O)c2ccc(N3CCCC3)c([N+](=O)[O-])c2)CC1 | -0.3% | 5.7 | -13.7 | -1.5 | 18.5 | -9.4%
COc1cc(/C=C/C(=O)Nc2cccc(S(=O)(=O)N3CCOCC3)c2)ccc1OCC#N | -11.2% | 1.5 | -0.8 | -19.1 | 0.7 | -18.8%
